Screening results as filed in PubChem BioAssay.
COUP-TFII inh = NR2F2 transcriptional activity inhibitors, primary screen, cell-based, luciferase reporter, HEK293T, luminescence; actives 0.7% (n = 370,000); COUP transcription factor 2 (Homo sapiens), P24468; HEK293T NGFI-A luciferase reporter; inhibition, % at 8.6 µM;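 active means inhibition above a per-plate cutoff, mean inhibition of test wells between control levels plus 3 SD, cut at about 38% in these data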;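 further: cells cotransfected with COUP-TFII expression vector driving the NGFI-A reporter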
Target sequence (P24468 whole entry, looked up): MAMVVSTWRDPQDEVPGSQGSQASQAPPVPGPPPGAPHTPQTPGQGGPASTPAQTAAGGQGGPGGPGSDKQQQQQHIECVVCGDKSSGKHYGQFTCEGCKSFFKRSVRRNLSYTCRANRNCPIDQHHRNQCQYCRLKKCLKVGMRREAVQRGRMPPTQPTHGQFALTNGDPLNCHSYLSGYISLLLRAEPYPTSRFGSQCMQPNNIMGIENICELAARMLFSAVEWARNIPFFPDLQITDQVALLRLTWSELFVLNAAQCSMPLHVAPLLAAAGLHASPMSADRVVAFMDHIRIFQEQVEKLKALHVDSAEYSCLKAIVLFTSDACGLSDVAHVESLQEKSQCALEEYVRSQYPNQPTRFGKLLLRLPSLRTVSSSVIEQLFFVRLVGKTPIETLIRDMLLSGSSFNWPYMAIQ
SRC3 inh = SRC3 coactivator transcriptional activity inhibitors, primary screen, cell-based, luminescence; Nuclear receptor coactivator 3 (Homo sapiens), Q9Y6Q9; HEK293 GAL4-SRC3 luciferase reporter; inhibition, % at 3.6 µM; actives 0.17% (n = 360,000);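 active means inhibition above a per-campaign cutoff, the mean of all compounds plus 3 SD, cut at about 60% in these data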;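 further: higher means less SRC3-driven luciferase light from the GAL4 reporter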
LRH-1 inv ag = LRH-1 (NR5A2) inverse agonists, primary screen, cell-based, luminescence, HEK293T, StAR-luciferase reporter. Nuclear receptor subfamily 5 group A member 2 (Homo sapiens), O00482. LRH-1 transfected, 24 h. inhibition, % at 3.6 µM. actives 0.13% (n = 360,000). AID 602396, 2012;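 active means inhibition above the mean inhibition of all tested compounds plus 3 SD, cut at about 73% in these data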
SRC2 inh = inhibition of GAL4-SRC2 driven luciferase reporter, primary screen, SRC2 inhibitor project, cell-based, luminescence. Nuclear receptor coactivator 2 (Homo sapiens), Q15596. HEK293 GAL4-SRC2 luciferase reporter. inhibition, % at 9 µM. actives 0.17% (n = 370,000);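 active means inhibition above the mean inhibition of all tested compounds plus 3 SD, set per campaign, cut at about 52% in these data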
NCOA1 inh = SRC1 coactivator transcriptional activity inhibitors, primary screen, cell-based, luminescence; Nuclear receptor coactivator 1 (Homo sapiens), Q15788; HEK293 GAL4-SRC1 luciferase reporter; inhibition, % at 3.6 µM; actives 0.12% (n = 360,000);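 active means inhibition above the campaign mean plus 3 SD, with each screening campaign given its own cutoff, cut at about 60% in these data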
Gli-Sufu block = Gli-Sufu pathway antagonists, primary screen, luciferase luminescence, Sufu-KO-LIGHT cells, uHTS | Sufu-KO-LIGHT fibroblasts, Gli luciferase reporter luminescence | inhibition, % at 5 µM | actives 0.74% (n = 340,000);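 active means inhibition above about 55%, limit read from the data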
A number is an active result; n = inactive; x = no result given; ! = a repeat was not active. Rows were chosen to be rich in hits. Some 1.3% of all compounds tested hit in one or more screens of this group.

SMILES | COUP-TFII inh | SRC3 inh | LRH-1 inv ag | SRC2 inh | NCOA1 inh | Gli-Sufu block
Cn1c(=O)n(C)c2cc([N+](=O)[O-])c(N3CCN(C(=O)c4ccccc4Br)CC3)cc21 | n | n | n | n | n | n
COc1ccccc1/C=C/C(=O)c1c2c(c(C)[nH]c1=O)CCCC2 | n | 65 | n | 58 | n | n
S=C(NN=Cc1ccccn1)N(Cc1ccccn1)Cc1ccccn1 | n | n | n | n | n | 82
c1ccc(CN2CCN(c3ncnc4c3[nH]c3ccccc34)CC2)cc1 | 74 | n | n | n | n | 62
CCCC(=O)NC(c1ccccc1OC)c1ccc2cccnc2c1O (stereo not drawn) | x | n | 80.0 | x | n | x
C=Cc1ccc(Cn2c(C)c(C(=O)NCc3ccc(Cl)c(Cl)c3)sc2=O)cc1 | n | n | n | n | n | x
Oc1ccc2ccccc2c1C=NN1CCN(Cc2ccc(Cl)cc2)CC1 | n | x | x | n | x | x
Cc1ccc(NC(=O)/C=C/c2ccc([N+](=O)[O-])s2)cc1 | n | n | n | n | n | n
COc1ccc2c(C)cc(SCC(=O)NC3CCCC3)nc2c1 | n | n | n | n | n | n
C#CC[N+]1(CC#Cc2ccccc2)CCCCC1 | n | n | n | n | n | n
C/C=C/C(=O)N1CCC(C(=O)NC2CCCc3ccccc32)CC1 (stereo not drawn) | n | x | x | n | x | x
OC1(c2ccc(OC(F)F)cc2)CSC(=Nc2cccnc2)N1C1CC1 (stereo not drawn) | 57 | n | n | n | n | n
CCCCCCCCCCCCCCCC[n+]1cccc(C(=O)N(CC)CC)c1 | n | n | n | n | n | 71.6!
COCCCn1cc(CN2CC(N3CCN(Cc4cccc(C)c4)CC3)CS2(=O)=O)nn1 (stereo not drawn) | n | x | n | n | x | x
O=C(c1cc(COc2cccc3cccnc23)on1)N1CCC[C@H]1CO | n | n | n | n | n | x
O=C(O)CCSCC(=O)c1ccc2c(c1)OCCO2 | n | n | n | 55.9 | n | n
Cc1oc(-c2ccccc2F)nc1CS(=O)(=O)CC(=O)NCCCN1CCN(C)CC1 | n | n | n | n | n | n
CCN(C(C)=O)c1cnc(C=NNC(N)=S)c2ccccc12 | n | n | n | n | n | n
COc1ccc(CCNC(=O)c2ccccc2NC(=O)C2=C(C)OCCS2)c(OC)c1 | n | n | n | n | n | n
COc1ccc(CNC(=O)c2cccc3c(-c4ccc(F)c(F)c4)coc23)cc1OC | x | n | n | x | n | x
O=[N+]([O-])c1ccc(O)c(-c2cc(C(F)(F)F)nc(-c3ccccc3)n2)c1 | n | n | n | n | n | 88
O=C(Nc1ccccc1C(=O)O)c1ccc(Cl)c(S(=O)(=O)N2CCOCC2)c1 | n | n | n | n | n | n
CC(=NNC(=S)Nc1cccc(Cl)c1)c1ccccn1 | n | 67.3 | n | n | n | 56.8
COCCNC(=S)N(C)[C@H]1C[C@H]2c3[nH]c4c(-c5cccc(C)c5)cccc4c3CCN2C[C@H]1[C@H](C)O | n | x | x | n | x | x
CNc1ccc2ncc(-c3cccc(C(=O)N(C)C)c3)n2n1 | n | n | n | 56 | 69 | x
SMILES | COUP-TFII inh | SRC3 inh | LRH-1 inv ag | SRC2 inh | NCOA1 inh | Gli-Sufu block
CC(=O)Nc1nonc1-c1nc2ccccc2n1Cc1ccccc1 | n | n | n | n | n | n
Cc1ccc(CNC(=O)c2ccc(N3CCC4(CC3)CC(c3cccc(Br)c3)=NO4)c([N+](=O)[O-])c2)cc1 | n | n | n | n | n | n
Cc1cc(C)c(S(=O)(=O)NCCc2ccncc2)c(C)c1 | n | n | n | n | n | x
O=C1c2cccc3cc([N+](=O)[O-])cc(c23)C(=O)N1CCN1CCCC1 | n | n | 76.0 | n | n | 74.8
COc1cc(C=CC(=O)c2cc(OC)c(OC)c(OC)c2)cc(OC)c1OC | n | 64 | n | 68 | n | n
CCOc1ccccc1C(=O)N1CCN(c2cccc(Cl)c2)CC1 | n | n | n | n | n | 58.7
C=CCN(CC#Cc1ccc(C(F)(F)F)cc1)CC=C | n | x | x | n | x | x
O=C(OCC#CCSc1nnc(-c2cccs2)o1)c1ccc(F)cc1 | n | x | x | x | x | x
COc1ccc(C(=O)c2ccc(CC(=O)O)s2)cc1 | n | n | n | 52 | n | n
CC1=C(C(=O)OCc2ccc3c(c2)OCO3)C(c2ccccc2)NC(=O)N1 (stereo not drawn) | n | 70 | n | 54 | 71 | n
CCCCCCCC[n+]1cccc(C(=O)N(CC)CC)c1 | n | n | n | n | n | n
Cc1cc(=O)[nH]c(N/N=C/c2ccccn2)n1 | n | n | n | n | n | n
O=C(N[C@@H](Cc1cccnc1)C(=O)N1CCC[C@H]1C(=O)NCCc1ccccc1Cl)c1cccs1 | n | x | x | n | x | x
O=c1cnnc(N/N=C/c2ccccn2)[nH]1 | n | 83.1 | 91.6 | n | 66.0 | 74.4
O=C(O)C1CCCCC1C(=O)Nc1ccc2c(c1)OCCO2 (stereo not drawn) | n | n | n | 55.3 | n | n
Cc1cc(Cl)c(S(=O)(=O)NC(C(=O)O)C(C)C)cc1OCC(=O)NC1CCCCC1 (stereo not drawn) | n | n | n | n | n | n
C/C(=N\NC(=O)c1ccc(Cl)cc1)c1ccccn1 | n | n | n | n | n | 79.7
O=c1[nH]c(=O)n([C@H]2C[C@H](O)[C@@H](CO)O2)cc1F | n | 66.6 | n | n | 65.8 | n
CC(CCN1CCC(C(O)(c2ccccc2)c2ccccc2)CC1)Oc1cccc(F)c1 (stereo not drawn) | n | x | x | n | x | x
Clc1ccc(-c2csc(=Nc3cccnc3)n2CCCn2ccnc2)cc1Cl | n | n | n | 57 | n | n
CCCOC(c1ccccc1)(c1ccc(C(F)(F)F)cc1)C(Oc1nc(C)cc(C)n1)C(=O)O (stereo not drawn) | n | 71 | 81 | n | 61 | n
Cc1oc(C(C)(C)C)cc1C(=O)Nc1ccc(C(=O)O)cc1 | n | n | n | n | n | n
O=C(Nc1ccccc1)C1=C(c2ccccc2)S(=O)(=O)CCS1(=O)=O | n | n | n | 54.4 | n | n
COc1cc(OC)cc(C(=O)NCC(=O)N2CCN(c3ccc(O)cc3)CC2)c1 | n | n | n | n | n | 58
Cc1ccc(NC(=O)Cn2cccc2C2=NC(c3ccccc3)CO2)cc1C (stereo not drawn) | n | n | n | 100 | n | n
CCc1ccc(-c2nc(CS(=O)CC(=O)NCc3ccco3)c(C)o2)cc1 (stereo not drawn) | n | n | n | 54.4 | n | n
CCn1c(Cc2cccs2)nnc1SCC(=O)Nc1ccccc1-c1ccccc1 | n | x | x | n | x | x
